Compound activity from PubChem BioAssay.
Mtb FBA inh: Mtb FBA enzyme inhibitors, primary screen, biochemical, fluorescence, strain H37Rv | inhibition, % at 1 µM | AID 588726, 2011 | purified M. tuberculosis FBA, fluorescence read-out | 360,000 compounds, 2.3% hits | Fructose-bisphosphate aldolase (Mycobacterium tuberculosis (strain ATCC 25618 / H37Rv)), …; in the data active means inhibition above about 27%;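 further: 0% = vehicle and 100% = reference inhibitor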
Target sequence (P9WQA3 whole entry, looked up): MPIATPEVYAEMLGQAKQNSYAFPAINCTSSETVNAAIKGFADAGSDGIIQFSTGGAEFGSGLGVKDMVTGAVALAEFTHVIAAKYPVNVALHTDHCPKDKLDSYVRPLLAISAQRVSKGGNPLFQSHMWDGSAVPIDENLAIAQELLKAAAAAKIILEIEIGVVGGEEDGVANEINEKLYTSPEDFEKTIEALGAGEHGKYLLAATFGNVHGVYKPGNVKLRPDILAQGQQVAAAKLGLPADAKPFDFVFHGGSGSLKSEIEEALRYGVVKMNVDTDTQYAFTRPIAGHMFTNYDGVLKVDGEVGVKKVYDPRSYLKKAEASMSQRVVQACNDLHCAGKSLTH
Vc quorum ag: inducers of Vibrio cholerae quorum light production without autoinducers, primary screen, BH1578 luxS cqsA deficient, single point; V. cholerae BH1578 lux reporter, luminescence, 6 h; 350,000 compounds, 0.16% hits; activation, % at 18.7 µM; in the data active means activation mostly above about 9.7%, no sharp cut-off
CCHFV vOTU inh: CCHFV vOTU protease inhibitors, primary screen, biochemical, Pep-AMC substrate, fluorescence. 370,000 compounds, 0.55% hits. inhibition, % at 11.5 µM. AID 651958, 2012. Crimean-Congo hemorrhagic fever virus L polyprotein viral ovarian tumor (vOTU) protease …; further: 0% = vehicle wells with enzyme and 100% = no enzyme wells
GDH-TPI counter-1: GDH-TPI coupling enzyme inhibitors, primary screen, artefact control for M. tuberculosis FBA inhibitor project, biochemical, absorbance, full deck; AID 588335, 2011; inhibition, % at 4.8 µM; GDH-TPI coupled enzyme counterscreen, NADH absorbance; 360,000 compounds, 1.2% hits;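 further: 0% = DMSO wells and 100% = wells lacking the enzyme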
Mtb FBA inh conf: M. tuberculosis aldolase blockers, biochemical, fluorescence, strain H37Rv, confirmation; shares compounds with Mtb FBA inh; purified M. tuberculosis FBA, fluorescence read-out; inhibition, % at 1 µM; 5,600 compounds, 78% hits; AID 651616, 2012; in the data active means inhibition above about 27%;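 further: 0% = vehicle wells and 100% = reference inhibitor wells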
GDH-TPI counter-2: GDH-TPI coupling enzyme inhibitors, artefact control for M. tuberculosis FBA inhibitor project, biochemical, fluorescence, high throughput; GDH-TPI coupled enzyme counterscreen; AID 652141, 2013; inhibition, % at 1 µM; 5,600 compounds, 81% hits; shares compounds with Mtb FBA inh; in the data active means inhibition above about 10%
Starred values were filed as active, the others as inactive. An excerpt weighted towards active compounds, which were near 3.9% of everything screened. Unless noted, no stated cut-off is given here; in the data, active means inhibition above about 30%; inactive means the rest.

Cc1ccc(-c2cc(C(=O)NCc3ccccn3)c3ccccc3n2)cc1C was read as Mtb FBA inh 46.2*, CCHFV vOTU inh -24.7, GDH-TPI counter-1 11.3, Mtb FBA inh conf 136.4* and GDH-TPI counter-2 94.4*.
CCOC(=O)[C@]12CCC=C1N(CCC1=CCCCC1)C(=O)[C@H](CC(=O)NCC1CCCCC1)C2 was read as CCHFV vOTU inh 3.9.
Screening Cc1ccc2nc3c(cc(C(=O)NCc4ccco4)c(=N)n3C3CCCC3)c(=O)n2c1 returned Mtb FBA inh 39.2*, Vc quorum ag inactive, CCHFV vOTU inh -101.6, GDH-TPI counter-1 -0.8, Mtb FBA inh conf 91.8* and GDH-TPI counter-2 75.6*.
For CCOC(=O)c1cnc2cc3c(cn2c1=O)CCCC3 the results were Mtb FBA inh 93.8*, Vc quorum ag -2.8, CCHFV vOTU inh -67.6, GDH-TPI counter-1 12.4, Mtb FBA inh conf active and GDH-TPI counter-2 active.
Screening CC1(C)CC(=O)c2cc(OCC(=O)O)ccc2O1 returned Mtb FBA inh 64.5*, Vc quorum ag -0.2, CCHFV vOTU inh -101.7, GDH-TPI counter-1 15.5, Mtb FBA inh conf 101.4* and GDH-TPI counter-2 75.0*.
`CN(Cc1cn(-c2ccccc2)nc1-c1cc2ccccc2o1)C(=O)CCC(=O)O` gave Mtb FBA inh 45.5*, Vc quorum ag inactive, CCHFV vOTU inh -3.6, GDH-TPI counter-1 4.8, Mtb FBA inh conf -4.8 and GDH-TPI counter-2 -4.2.
Screening O=C(Nc1ccc(Cl)cc1)c1cc2c(cc1O)[nH]c1ccccc12 returned Mtb FBA inh 107.0*, Vc quorum ag -0.8, CCHFV vOTU inh 0.6, GDH-TPI counter-1 15.0, Mtb FBA inh conf 83.5* and GDH-TPI counter-2 71.3*.
`Nc1ccc2c(c1)Cc1cc(Cl)c(Cl)cc1-2` gave Mtb FBA inh 2.9, Vc quorum ag 3.3, CCHFV vOTU inh 0.2 and GDH-TPI counter-1 6.5.
Screening COc1ccc(NC(=O)CSC(C)c2nc3ccccc3c(=O)[nH]2)cc1 (stereo not drawn) returned Mtb FBA inh 1.6, Vc quorum ag inactive, CCHFV vOTU inh 5.0 and GDH-TPI counter-1 1.4.
Screening COc1ccc(-c2cc(=O)c3cc(C)ccc3[nH]2)cc1 returned Mtb FBA inh 15.4, Vc quorum ag -0.2, CCHFV vOTU inh -8.7 and GDH-TPI counter-1 9.5.
`N#Cc1c(N)n(CCOC(=O)c2cccc([N+](=O)[O-])c2)c2nc3ccccc3nc12` gave Mtb FBA inh 15.3, Vc quorum ag -0.5, CCHFV vOTU inh 5.2 and GDH-TPI counter-1 18.9.
For Fc1ccccc1-c1nc2nc3ccccc3nc2n1CC1CCCO1 (stereo not drawn) the results were Mtb FBA inh 59.5*, Vc quorum ag -1.3, CCHFV vOTU inh -32.3, GDH-TPI counter-1 58.6*, Mtb FBA inh conf -2.0 and GDH-TPI counter-2 -3.2.
CCOc1ccc2ccccc2c1C1NC(=O)NC(C)=C1C(=O)OCCOC (stereo not drawn) was read as Mtb FBA inh -2.1, Vc quorum ag -0.5, CCHFV vOTU inh 4.0 and GDH-TPI counter-1 1.1.
Screening COc1ccc(NC(=O)N[C@@H](CCSC)C(=O)O)cc1OC returned Mtb FBA inh 2.2, Vc quorum ag -0.3, CCHFV vOTU inh -14.5 and GDH-TPI counter-1 -7.2.
Cc1cc(O)c(Sc2ncn[nH]2)cc1NS(=O)(=O)c1ccc(Cl)cc1 was read as Mtb FBA inh 3.8, Vc quorum ag -1.6, CCHFV vOTU inh -2.6 and GDH-TPI counter-1 16.0.
`COC(=O)C(O)(c1c(C)[nH]c2ccccc12)C(F)(F)F` (stereo not drawn) gave Mtb FBA inh -2.7, Vc quorum ag -0.3, CCHFV vOTU inh 6.3 and GDH-TPI counter-1 -6.9.
CCOC(=O)c1c(C)n(C)c2cc([N+](=O)[O-])c(O)c([N+](=O)[O-])c12 was read as Mtb FBA inh 4.0, Vc quorum ag 4.2, CCHFV vOTU inh 13.8 and GDH-TPI counter-1 -5.2.
COCCCNC(=S)N1CCCN(c2nc3cc(C)ccc3cc2C#N)CC1 was read as Mtb FBA inh 6.3, Vc quorum ag -0.1, CCHFV vOTU inh 6.6 and GDH-TPI counter-1 2.7.
Screening O=C(C1CCCO1)N1CCN(Cc2c(O)ccc3ccccc23)CC1 (stereo not drawn) returned Mtb FBA inh 6.6, Vc quorum ag -0.6, CCHFV vOTU inh 1.8 and GDH-TPI counter-1 9.8.
Cn1c(Cc2ccccc2)nnc1SCC(=O)NCCc1ccccc1 was read as Mtb FBA inh 5.0, Vc quorum ag 1.9, CCHFV vOTU inh 25.1 and GDH-TPI counter-1 -2.6.
`S=C(Nc1ccc(-c2nc3ccccc3[nH]2)cc1)Nc1cccnc1` gave Mtb FBA inh 89.2*, Vc quorum ag -0.1, CCHFV vOTU inh -17.7, GDH-TPI counter-1 11.5, Mtb FBA inh conf 64.2* and GDH-TPI counter-2 59.5*.
Screening Nc1cc(Cl)ccc1C(=O)OCC(=O)N1CCOCC1 returned Mtb FBA inh 44.0*, Vc quorum ag 0.6, CCHFV vOTU inh -62.8, GDH-TPI counter-1 9.1, Mtb FBA inh conf 63.5* and GDH-TPI counter-2 53.2*.
`c1ccc(Nc2ccc(Nc3ccccc3)cc2)cc1` gave Mtb FBA inh -0.8, Vc quorum ag -0.3, CCHFV vOTU inh 1.4 and GDH-TPI counter-1 4.2.
Screening CN1CCN(CCCNC(=O)c2cn(C3CCCCC3)c(=O)c3c2c2ccccc2n3C)CC1 returned Mtb FBA inh 30.7*, Vc quorum ag -0.8, CCHFV vOTU inh -11.6, GDH-TPI counter-1 11.2, Mtb FBA inh conf 36.9* and GDH-TPI counter-2 40.9*.
Screening Cc1ccc(Oc2ncc(CN3CCOCC3)s2)cc1 returned Mtb FBA inh 38.4*, Vc quorum ag -0.7, CCHFV vOTU inh 4.3, GDH-TPI counter-1 -5.5, Mtb FBA inh conf 49.6* and GDH-TPI counter-2 44.3*.
For COC(=O)c1ccc(CNC(=O)COC(=O)/C=C/c2cccc(OC)c2)cc1 the results were Mtb FBA inh 27.5*, Vc quorum ag inactive, CCHFV vOTU inh -5.8, GDH-TPI counter-1 8.8, Mtb FBA inh conf 167.7* and GDH-TPI counter-2 156.6*.
`COc1cccc(/C=N/NC(=O)CC2C(=O)NN=C2C)c1O` (stereo not drawn) gave Mtb FBA inh -2.2, Vc quorum ag 12.5, CCHFV vOTU inh -1.5 and GDH-TPI counter-1 -6.3.
Cc1cc(C)n(CCNS(=O)(=O)c2ccccc2)n1 was read as Mtb FBA inh 3.4, Vc quorum ag -0.1, CCHFV vOTU inh 11.4 and GDH-TPI counter-1 -9.2.
Screening CCN(Cc1ccccc1)C(=O)COC(=O)c1n[nH]c2ccccc12 returned Mtb FBA inh 7.5, Vc quorum ag inactive, CCHFV vOTU inh 1.6 and GDH-TPI counter-1 -14.1.
CCCc1cc(=O)oc2cc(C)cc(OC(C)C(=O)N[C@@H](Cc3c[nH]c4ccccc34)C(=O)O)c12 (stereo partly drawn) was read as Mtb FBA inh 3.1, Vc quorum ag -0.3 and GDH-TPI counter-1 7.8.
